# Activity calls are given as the source filed them.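 The calls were made as follows: active = CXCR6 mean IC50 below 15 µM, and neither CCR6 nor CXCR5 mean IC50 under five times that; inactive = the rest.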
# Biological target: C-X-C chemokine receptor type 5 (Homo sapiens) (UniProt P32302)
# Experiment: antagonist selectivity across CCR6, CXCR5 and CXCR6 – cell-based, CHO-K1 PathHunter beta-arrestin, luminescence, selectivity assay for CXCR6 antagonist project, profiling panel (AID 651601)
# Conditions: antagonist mode, mean of runs
# C-X-C chemokine receptor type 5 (Homo sapiens), sequence (P32302 whole entry, looked up): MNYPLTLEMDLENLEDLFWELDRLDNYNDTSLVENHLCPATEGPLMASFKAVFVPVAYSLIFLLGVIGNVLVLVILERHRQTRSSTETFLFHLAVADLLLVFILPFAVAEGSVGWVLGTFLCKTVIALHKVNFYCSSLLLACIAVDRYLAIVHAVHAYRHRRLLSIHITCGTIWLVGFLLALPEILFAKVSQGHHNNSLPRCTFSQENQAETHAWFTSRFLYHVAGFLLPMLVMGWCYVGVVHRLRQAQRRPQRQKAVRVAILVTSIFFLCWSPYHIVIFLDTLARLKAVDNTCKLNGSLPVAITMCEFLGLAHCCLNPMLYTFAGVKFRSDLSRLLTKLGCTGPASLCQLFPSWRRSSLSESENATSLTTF
row,SMILES,outcome
1,COc1cccc(C(=O)NC2CC3CCCC(C2)N3CC(=O)Nc2ccc(N(C)C)cc2)c1 (stereo unspecified),inactive
2,COc1cc(C(=O)NC2CC3CCCC(C2)N3CC(=O)Nc2ccccc2)cc(OC)c1OC (stereo unspecified),inactive
3,O=C(CN1C2CCCC1CC(NC(=O)c1ccccc1)C2)Nc1ccccc1C(F)(F)F (stereo unspecified),inactive
4,O=C(CN1C2CCCC1CC(NC(=O)c1ccccc1)C2)Nc1ccccc1 (stereo unspecified),inactive
5,CN(C)c1ccc(NC(=O)CN2C3CCCC2CC(NC(=O)c2ccccc2)C3)cc1 (stereo unspecified),inactive
6,COc1cccc(C(=O)NC2CC3CCCC(C2)N3CC(=O)Nc2ccccc2C(F)(F)F)c1 (stereo unspecified),inactive
